Source: PubChem BioAssay (NCATS)
Several values for one entry are separate records, joined by “and”; a condition that tells them apart may be missing. Equal values may be shown once. Results filed as inconclusive are left out. Activity calls are given as the source filed them. Unless noted, calls follow the shape of the full dose curve.

Experiments:
[1] = target: Bile acid receptor (Homo sapiens) (UniProt Q96RI1); test: qHTS assay for small molecule agonists of farnesoid X receptor signaling (AID 588527); conditions: HEK293T FXR-UAS-bla, beta-lactamase ratio, 16 h; activation: stronger effect = higher value;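 also: series mostly up to about 77 µM; 0% = vehicle basal and 100% = reference agonist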
Method in brief: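 Read-out: beta-lactamase reporter fluorescence with CCF4 substrate in GeneBLAzer FXR-UAS-bla HEK293T cells, after 16 h compound exposure at 37 C. Response scaled between DMSO basal (0%) and chenodeoxycholic acid at 100 uM (100%).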

[2] = target: Glucocorticoid receptor (Homo sapiens) (UniProt P04150); test: qHTS assay for small molecule agonists of glucocorticoid receptor signaling (AID 588532; active = well fitted curve in the direction sought with a large enough effect in the signal ratio, with a control signal flat; the % refers to the signal ratio;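 also: 100% = dexamethasone at 0.1 µM and 0% = DMSO only wells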); conditions: HeLa MMTV-bla, beta-lactamase ratio, agonist, 18 h; activation: stronger effect = higher value, percent of dexamethasone control, DMSO zero
Method in brief: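 Cells were plated and rested 3-5 h at 37 C, compounds were added in titration and incubated 18 h, then CCF4 substrate was loaded for 2 h at RT before reading blue/green fluorescence. EC50 came from Hill-equation fitting.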

[3] = target: Glucocorticoid receptor (Homo sapiens) (UniProt P04150); test: qHTS assay for small molecule antagonists of glucocorticoid receptor signaling (AID 588533; active = well fitted inhibition curve with a large enough effect in the signal ratio, with a control signal flat, not every such curve was filed as active; the % refers to the signal ratio; also: % is scaled to controls: 0 for no effect and ±100 for the full control effect)
Method in brief: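 Antagonist-mode qHTS: compound titrations added to GRE-bla HeLa cells, then dexamethasone 2 nM final; 18 h, 37 C. CCF4 FRET fluorescence normalized to dexamethasone and DMSO; IC50 from Hill fit.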

[4] = target: Peroxisome proliferator-activated receptor delta (Homo sapiens) (UniProt Q03181); test: qHTS assay for small molecule agonists of peroxisome proliferator-activated receptor delta signaling (AID 588534);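 also: 0% = DMSO basal wells and 100% = positive control agonist at 10 µM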
Method in brief: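 Titration series tested in agonist mode on beta-lactamase reporter cells; 18 hrs at 37 C after a 5 hr pre-incubation. Readout: CCF4 fluorescence, 2 hrs RT. Hill equation gives EC50 and maximal response.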

[5] = target: Peroxisome proliferator-activated receptor gamma (Homo sapiens) (UniProt P37231); test: qHTS assay for small molecule agonists of peroxisome proliferator-activated receptor gamma signaling (AID 588536; active = well fitted curve in the direction sought with a large enough effect in the signal ratio, with a control signal flat, not every such curve was filed as active; the % refers to the signal ratio;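 also: 0% = DMSO basal wells and 100% = rosiglitazone at 2 µM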)
Method in brief: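 Beta-lactamase reporter read-out: CCF4 fluorescence (ex 405, em 460/530 nm) after 2 h at RT. HEK293 GeneBLAzer cells were treated for 16 h at 37 C. Hill fits gave EC50 and efficacy versus 2 uM rosiglitazone (100%) and DMSO (0%).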

[6] = target: Peroxisome proliferator-activated receptor gamma (Homo sapiens) (UniProt P37231); test: qHTS assay for small molecule antagonists of peroxisome proliferator-activated receptor gamma signaling (AID 588537; active = well fitted inhibition curve with a large enough effect in the signal ratio, with a control signal flat, not every such curve was filed as active; the % refers to the signal ratio;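 also: reporter cells co-stimulated with 50 nM rosiglitazone agonist during compound treatment; % of control where 0% means no effect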)
Method in brief: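 Read-out: CCF4 fluorescence (ex 405, em 460/530 nm) after 2 h at RT. Cells were HEK293 carrying a UAS-bla reporter and treated 16 h at 37 C with compound plus rosiglitazone (50 nM final). Normalized to rosiglitazone and DMSO.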

[7] = target: Vitamin D3 receptor (Homo sapiens) (UniProt P11473); test: qHTS assay for small molecule antagonists of vitamin D receptor signaling (AID 588541);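 also: receptor activated by calcitriol during compound treatment; series mostly up to about 77 µM; % is scaled to controls: 0 for no effect and ±100 for the full control effect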
Method in brief: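 VDR-UAS-bla HEK293T cells in 2% charcoal-stripped FBS were stimulated with 1-alpha,25-dihydroxyvitamin D3 (3 nM final) plus compound for 16 h at 37 C. The beta-lactamase CCF4 readout was normalized to 50 nM agonist and DMSO, and Hill fits gave IC50.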

[8] = target: Vitamin D3 receptor (Homo sapiens) (UniProt P11473); test: qHTS assay for small molecule agonists of vitamin D receptor signaling (AID 588543);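 also: 0% = DMSO basal and 100% = reference agonist control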
Method in brief: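 Reporter cells (HEK293T, VDR-UAS-bla) were seeded in medium with 2% charcoal-stripped serum and incubated 5 h, then compounds in concentration series were added for 16 h at 37 °C. Stimulation was scaled between DMSO basal and 50 nM 1α,25-dihydroxyvitamin D3.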

[9] = qHTS assay for small molecule agonists of retinoid X receptor alpha signaling (AID 588544); conditions: HEK293T RXRa-UAS-bla, beta-lactamase reporter, 18 h; 530 nm emission;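 as to activation: 0% = DMSO basal wells and 100% = reference agonist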
[10] = target: Retinoic acid receptor RXR-alpha (Homo sapiens) (UniProt P19793); test: as above
[11] = target: Thyroid hormone receptor beta (Homo sapiens) (UniProt P10828); test: qHTS assay for small molecule agonists of thyroid hormone receptor beta signaling (AID 588545)
Method in brief: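 Cells (2500/well) were seeded, incubated 4 hrs at 37 C, dosed with a compound series, incubated 18 hrs, loaded with CCF4 dye for 2 hrs at RT, then read for fluorescence. Data were scaled between DMSO (0%) and 10 nM T3 (100%).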

[12] = qHTS assay for small molecule antagonists of retinoid X receptor alpha signaling (AID 588546; active = well fitted inhibition curve with a large enough effect in the signal ratio, with a control signal flat, not every such curve was filed as active; the % refers to the signal ratio;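 also: cells stimulated with 9-cis-retinoic acid as agonist; % is scaled to controls: 0 for no effect and ±100 for the full control effect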); conditions: HEK293T RXRa-UAS-bla, beta-lactamase ratio, antagonist mode; measured here: W530 green channel, cytotoxicity proxy
Method in brief: (§1)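 Beta-lactamase reporter inhibition, read as CCF4 fluorescence ratio (ex 405, em 460/530 nm) after 2 h at RT. HEK293T UAS-bla cells, 2500/well, were stimulated with 9-cis-RA at 500 or 100 nM final alongside test compound for 18 h at 37 C.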

[13] = target: Retinoic acid receptor RXR-alpha (Homo sapiens) (UniProt P19793); test: as above; conditions: HEK293T RXRa-UAS-bla, beta-lactamase ratio, antagonist mode
Method in brief: as §1

[14] = target: Peroxisome proliferator-activated receptor alpha (Homo sapiens) (UniProt Q07869); test: qHTS assay for small molecule agonists of the peroxisome proliferator-activated receptor alpha (PPARalpha) signaling pathway (AID 651778; active = well fitted curve in the direction sought with a large enough effect; an effect the other way counts as inactive or inconclusive; also: % of control where 0% means no effect); conditions: PathHunter PPARalpha complementation, chemiluminescence, 6 h; max response: stronger effect = higher value
Method in brief: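 Enzyme-fragment complementation assay in which ligand-bound PPARalpha translocates and forms an active enzyme that generates chemiluminescence. Cells were plated overnight, exposed to compound for 6 hr at 37 C, and then given detection reagent for 60 min at room temperature.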

[15] = qHTS assay for small molecule agonists of the antioxidant response element (ARE) signaling pathway measured by Nrf2-dependant transcriptional activity (AID 720636; active = well fitted curve in the direction sought with a large enough effect in the repeat runs; an effect the other way counts as inactive or inconclusive;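 also: HepG2 cells with an ARE-driven luciferase reporter; % of control where 0% means no effect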)
Method in brief: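 HepG2 ARE-luc reporter line, 1% dialyzed FBS; 6 hr attachment at 37 C, compound pinned in, 16 hr at 37 C/5% CO2; ONE-Glo, 30 min RT, luminescence read.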

[16] = qHTS assay for small molecule agonists of the antioxidant response element (ARE) signaling pathway measured by Nrf2-dependant transcriptional activity - cell viability counter screen (AID 720653; active = well fitted curve in the direction sought with a large enough effect in the repeat runs; an effect the other way counts as inactive or inconclusive; also: % is scaled to controls: 0 for no effect and ±100 for the full control effect); conditions: ARE-bla HepG2 viability, CellTiter-Glo ATP luminescence, 16 h; max response: stronger effect = lower value
Method in brief: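 ARE-bla HepG2 cells treated with compounds for 16 h at 37C; this counter screen measures viability as intracellular ATP by CellTiter-Glo luminescence after 30 min at room temperature.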

[17] = qHTS assay for cell viability of HEK293 cells (AID 743288; active = well fitted curve in the direction sought with a large enough effect; an effect the other way counts as inactive or inconclusive; also: % is scaled to controls: 0 for no effect and ±100 for the full control effect; nearly all actives have a fitted effect of over 50% in size); conditions: ATP luminescence (CellTiter-Glo), 18 h; max response: stronger effect = lower value
Method in brief: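 Viable-cell counts were inferred from luciferase-based ATP content in HEK293 cells seeded at 2,000/well, pre-incubated ≥5 h, then dosed with DMSO-solubilised compounds for 18 h at 37 C.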

[18] = target: Nuclear receptor subfamily 1 group I member 2 (Rattus norvegicus) (UniProt Q9R1A7); test: qHTS assay for small molecule activators of the rat pregnane X receptor (rPXR) signaling pathway (AID 651751; call rule not given here; also: 0% is about no effect); conditions: rPXR reporter cells, luciferase (One-Glo), 24 h
[19] = qHTS assay for small molecule activators of the human pregnane X receptor (PXR) signaling pathway (AID 720659; call rule not given here; also: 0% is about no effect)
[20] = qHTS assay for small molecule antagonists of peroxisome proliferator-activated receptor delta signaling (AID 588535); conditions: HEK293T PPARd-UAS-bla, beta-lactamase FRET ratio, 18 h; 460 nm channel;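 also: cells co-treated with a PPAR-delta agonist as stimulator during compound exposure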
Method in brief: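 Beta-lactamase reporter read-out (405 nm excitation, 460/530 nm emission) after CCF4 loading for 2 hrs at RT. HEK293T PPAR-delta-UAS-bla cells, 2% charcoal/dextran FBS, compounds for 18 hrs at 37 C. Hill fit gave IC50 and efficacy.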

[21] = qHTS assay for small molecule agonists of the antioxidant response element (ARE) signaling pathway (AID 651741; active = well fitted activation curve with a large enough effect in the signal ratio; the % refers to the signal ratio; also: % of control where 0% means no effect)
Method in brief: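 HepG2 ARE-bla reporter cells, 2,000/well; 5 h settle at 37 C/5% CO2; compound pin transfer (23 nL, DMSO); 16 h at 37 C; LiveBLAzer B/G FRET substrate, 2 h RT; fluorescence intensity read.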

[22] = qHTS assay for small molecule activators of the p53 signaling pathway (AID 651743; active = well fitted activation curve with a large enough effect in the signal ratio, not every such curve was filed as active; the % refers to the signal ratio; also: series mostly up to about 92 µM; % of control where 0% means no effect); conditions: HCT-116 p53RE-bla, beta-lactamase FRET ratio, 16 h; activation: stronger effect = higher value
Method in brief: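 Reporter: beta-lactamase driven by p53 response elements, stably integrated in HCT-116 cells. Cells seeded at 4,000/well, 5 h preincubation, compound (DMSO) 16 h at 37 C; B/G FRET substrate 2 h RT; fluorescence intensity read.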

[23] = qHTS assay for small molecule activators of the nuclear factor-kappa B (NF-kB) signaling pathway (AID 651749; active = well fitted activation curve with a large enough effect in the signal ratio; the % refers to the signal ratio; also: series mostly up to about 77 µM; % of control where 0% means no effect); conditions: NF-kB-bla ME-180 cells, beta-lactamase FRET ratio, 16 h; activation: stronger effect = higher value
Method in brief: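 NF-kB-bla ME-180 cells, 2,000/well; 23 nL compound or DMSO pinned; 16 hr, 37C/5% CO2; beta-lactamase FRET read-out.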

[24] = qHTS assay for environmental chemicals that activate the Aryl hydrocarbon Receptor (AhR) signaling pathway (AID 651777; active = well fitted curve in the direction sought with a large enough effect; an effect the other way counts as inactive or inconclusive; also: % of control where 0% means no effect; nearly all actives have a fitted effect of over 15% in size); conditions: 1A2-DRE human hepatoma cells, luciferase, 24 h; activation: stronger effect = higher value
Method in brief: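 Luminescence read-out: One-Glo added for 30 min at RT after 24 hr compound treatment (37 C, 5% CO2) of human hepatoma cells expressing a DRE/CYP1A2 promoter–luciferase reporter; increased signal indicates AhR activation.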

[25] = qHTS assay for cell viability of the p53RE-bla HCT-116 cell line (AID 743292; active = well fitted curve in the direction sought with a large enough effect; an effect the other way counts as inactive or inconclusive; also: % is scaled to controls: 0 for no effect and ±100 for the full control effect; nearly all actives have a fitted effect of over 55% in size)
Method in brief: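 Luminescent ATP quantitation (CellTiter-Glo) served as the viability read-out; reagent was added after 16 h compound exposure at 37 C and read after 30 min at room temperature. Cells: p53RE-bla HCT-116, 4,000 per well.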

Chain of Retinoic acid receptor RXR-alpha (Homo sapiens) (P19793 whole entry, looked up): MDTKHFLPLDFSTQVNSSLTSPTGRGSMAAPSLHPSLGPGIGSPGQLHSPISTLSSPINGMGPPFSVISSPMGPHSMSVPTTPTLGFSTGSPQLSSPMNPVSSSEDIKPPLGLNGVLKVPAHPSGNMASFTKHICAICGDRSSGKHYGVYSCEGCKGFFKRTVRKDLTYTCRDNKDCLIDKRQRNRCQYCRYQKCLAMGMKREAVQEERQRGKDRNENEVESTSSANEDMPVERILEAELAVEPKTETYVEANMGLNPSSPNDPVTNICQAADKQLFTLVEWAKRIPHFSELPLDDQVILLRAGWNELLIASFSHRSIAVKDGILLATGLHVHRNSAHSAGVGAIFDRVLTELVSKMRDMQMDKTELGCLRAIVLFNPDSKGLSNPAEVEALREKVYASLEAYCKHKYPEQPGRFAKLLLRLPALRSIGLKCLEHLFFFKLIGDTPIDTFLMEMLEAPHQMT
Chain of Bile acid receptor (Homo sapiens) (Q96RI1 whole entry, looked up): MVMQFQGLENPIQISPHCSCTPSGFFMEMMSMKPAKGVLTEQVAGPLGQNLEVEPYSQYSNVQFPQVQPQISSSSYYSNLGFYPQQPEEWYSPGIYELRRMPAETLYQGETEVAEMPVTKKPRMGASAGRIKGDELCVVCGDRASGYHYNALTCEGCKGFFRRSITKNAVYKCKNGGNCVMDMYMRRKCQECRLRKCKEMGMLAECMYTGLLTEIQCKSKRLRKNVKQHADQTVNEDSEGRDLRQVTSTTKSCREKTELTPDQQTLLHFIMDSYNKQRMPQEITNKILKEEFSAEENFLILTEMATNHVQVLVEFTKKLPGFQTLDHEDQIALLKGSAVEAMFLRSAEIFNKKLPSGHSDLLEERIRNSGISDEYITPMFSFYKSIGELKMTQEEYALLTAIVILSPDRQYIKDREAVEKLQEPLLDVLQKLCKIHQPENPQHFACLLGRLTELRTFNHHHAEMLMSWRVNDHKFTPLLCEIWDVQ
Chain of Glucocorticoid receptor (Homo sapiens) (P04150 whole entry, looked up): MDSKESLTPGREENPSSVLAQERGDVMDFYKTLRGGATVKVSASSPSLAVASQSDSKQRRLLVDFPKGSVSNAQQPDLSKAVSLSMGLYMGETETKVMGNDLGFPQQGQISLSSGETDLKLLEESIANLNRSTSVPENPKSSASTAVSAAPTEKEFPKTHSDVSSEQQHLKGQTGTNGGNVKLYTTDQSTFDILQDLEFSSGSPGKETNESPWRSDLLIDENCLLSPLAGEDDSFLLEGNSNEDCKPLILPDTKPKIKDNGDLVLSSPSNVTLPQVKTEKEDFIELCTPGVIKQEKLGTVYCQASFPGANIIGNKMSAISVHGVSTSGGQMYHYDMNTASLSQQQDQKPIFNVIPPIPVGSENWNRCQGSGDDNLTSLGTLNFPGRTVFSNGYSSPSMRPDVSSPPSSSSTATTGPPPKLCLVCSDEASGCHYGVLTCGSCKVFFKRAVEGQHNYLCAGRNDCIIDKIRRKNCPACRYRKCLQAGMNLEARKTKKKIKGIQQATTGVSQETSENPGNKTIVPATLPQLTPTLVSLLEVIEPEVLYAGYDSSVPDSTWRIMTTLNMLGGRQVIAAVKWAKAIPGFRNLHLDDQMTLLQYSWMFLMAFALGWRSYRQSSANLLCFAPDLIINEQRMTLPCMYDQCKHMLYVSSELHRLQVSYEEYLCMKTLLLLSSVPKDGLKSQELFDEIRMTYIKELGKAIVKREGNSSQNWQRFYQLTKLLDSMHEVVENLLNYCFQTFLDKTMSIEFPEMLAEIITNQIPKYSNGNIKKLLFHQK
Chain of Thyroid hormone receptor beta (Homo sapiens) (P10828 whole entry, looked up): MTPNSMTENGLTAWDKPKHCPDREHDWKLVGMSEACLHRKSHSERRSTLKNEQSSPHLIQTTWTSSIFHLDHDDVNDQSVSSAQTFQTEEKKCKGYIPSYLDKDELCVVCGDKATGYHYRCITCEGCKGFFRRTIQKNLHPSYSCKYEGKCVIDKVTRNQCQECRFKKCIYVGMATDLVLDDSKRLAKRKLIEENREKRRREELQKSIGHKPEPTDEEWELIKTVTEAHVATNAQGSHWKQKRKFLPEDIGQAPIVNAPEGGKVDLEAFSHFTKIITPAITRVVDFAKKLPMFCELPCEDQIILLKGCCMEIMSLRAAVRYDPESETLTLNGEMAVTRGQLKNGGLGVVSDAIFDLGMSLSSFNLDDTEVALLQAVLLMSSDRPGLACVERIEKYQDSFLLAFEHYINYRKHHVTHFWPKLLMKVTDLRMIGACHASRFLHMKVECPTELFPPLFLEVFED
Chain of Peroxisome proliferator-activated receptor delta (Homo sapiens) (Q03181 whole entry, looked up): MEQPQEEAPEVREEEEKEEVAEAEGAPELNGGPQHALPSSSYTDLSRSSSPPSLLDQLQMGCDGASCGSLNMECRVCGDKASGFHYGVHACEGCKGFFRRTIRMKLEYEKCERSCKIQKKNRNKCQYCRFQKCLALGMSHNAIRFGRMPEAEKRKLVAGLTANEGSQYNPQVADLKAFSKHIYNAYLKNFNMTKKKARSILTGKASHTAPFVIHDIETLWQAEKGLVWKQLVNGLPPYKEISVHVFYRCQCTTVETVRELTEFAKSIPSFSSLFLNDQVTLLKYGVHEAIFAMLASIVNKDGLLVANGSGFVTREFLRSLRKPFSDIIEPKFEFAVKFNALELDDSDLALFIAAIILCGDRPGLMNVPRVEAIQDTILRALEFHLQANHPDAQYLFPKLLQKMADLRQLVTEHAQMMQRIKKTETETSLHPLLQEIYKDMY
Chain of Vitamin D3 receptor (Homo sapiens) (P11473 whole entry, looked up): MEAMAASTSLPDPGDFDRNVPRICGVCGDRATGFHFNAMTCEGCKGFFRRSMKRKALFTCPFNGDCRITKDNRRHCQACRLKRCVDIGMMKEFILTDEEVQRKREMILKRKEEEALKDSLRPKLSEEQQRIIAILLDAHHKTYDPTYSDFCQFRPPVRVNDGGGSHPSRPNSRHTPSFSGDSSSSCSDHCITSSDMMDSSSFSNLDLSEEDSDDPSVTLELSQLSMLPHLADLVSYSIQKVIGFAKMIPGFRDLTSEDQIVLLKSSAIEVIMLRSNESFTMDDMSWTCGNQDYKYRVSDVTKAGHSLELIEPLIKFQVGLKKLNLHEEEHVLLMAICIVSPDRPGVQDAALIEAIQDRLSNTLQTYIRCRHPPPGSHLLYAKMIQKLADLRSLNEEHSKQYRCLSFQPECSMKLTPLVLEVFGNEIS
Chain of Peroxisome proliferator-activated receptor gamma (Homo sapiens) (P37231 whole entry, looked up): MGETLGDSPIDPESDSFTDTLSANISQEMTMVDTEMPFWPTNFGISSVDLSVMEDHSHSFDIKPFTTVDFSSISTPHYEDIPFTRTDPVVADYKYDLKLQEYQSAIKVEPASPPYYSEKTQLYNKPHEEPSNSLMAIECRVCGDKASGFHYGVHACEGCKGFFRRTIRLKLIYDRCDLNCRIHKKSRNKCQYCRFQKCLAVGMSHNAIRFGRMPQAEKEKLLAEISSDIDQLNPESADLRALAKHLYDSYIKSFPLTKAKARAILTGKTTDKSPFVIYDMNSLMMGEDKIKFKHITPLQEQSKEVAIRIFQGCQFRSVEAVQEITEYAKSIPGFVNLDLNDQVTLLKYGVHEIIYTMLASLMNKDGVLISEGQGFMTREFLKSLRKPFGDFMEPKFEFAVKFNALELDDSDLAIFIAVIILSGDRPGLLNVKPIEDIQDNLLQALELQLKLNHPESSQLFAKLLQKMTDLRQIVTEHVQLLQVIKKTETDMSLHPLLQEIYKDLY
Chain of Nuclear receptor subfamily 1 group I member 2 (Rattus norvegicus) (Q9R1A7 whole entry, looked up): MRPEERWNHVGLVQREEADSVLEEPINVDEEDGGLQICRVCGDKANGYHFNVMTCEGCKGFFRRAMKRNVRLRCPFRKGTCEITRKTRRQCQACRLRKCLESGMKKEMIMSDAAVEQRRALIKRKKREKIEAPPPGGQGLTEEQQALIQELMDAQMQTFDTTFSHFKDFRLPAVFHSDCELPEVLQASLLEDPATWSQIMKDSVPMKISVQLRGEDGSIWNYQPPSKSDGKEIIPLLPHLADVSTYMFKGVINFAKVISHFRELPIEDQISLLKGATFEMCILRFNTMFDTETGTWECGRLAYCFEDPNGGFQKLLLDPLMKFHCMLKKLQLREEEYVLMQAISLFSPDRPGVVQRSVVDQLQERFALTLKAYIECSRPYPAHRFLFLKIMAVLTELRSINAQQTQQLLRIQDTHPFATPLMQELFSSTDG
Chain of Peroxisome proliferator-activated receptor alpha (Homo sapiens) (Q07869 whole entry, looked up, the tested form may be a part): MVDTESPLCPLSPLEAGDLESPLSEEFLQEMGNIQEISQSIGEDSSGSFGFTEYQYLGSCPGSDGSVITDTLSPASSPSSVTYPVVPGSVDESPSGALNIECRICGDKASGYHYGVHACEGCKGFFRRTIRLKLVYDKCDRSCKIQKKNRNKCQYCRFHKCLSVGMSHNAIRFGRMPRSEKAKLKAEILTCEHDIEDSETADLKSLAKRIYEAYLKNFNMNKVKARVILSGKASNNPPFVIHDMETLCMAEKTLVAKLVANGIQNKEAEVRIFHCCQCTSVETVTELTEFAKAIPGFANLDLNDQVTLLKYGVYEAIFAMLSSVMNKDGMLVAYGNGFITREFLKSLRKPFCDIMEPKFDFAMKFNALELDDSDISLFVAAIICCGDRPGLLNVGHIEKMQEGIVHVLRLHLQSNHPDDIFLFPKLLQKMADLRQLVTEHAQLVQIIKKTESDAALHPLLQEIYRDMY

CCSC(=O)N(CC)C1CCCCC1
inactive: activation [1] -3.64% | activation [2] -1.4% | Potency [3] | outcome [4] | Potency [5] | Potency [6] | Potency [7] | outcome [8] | Potency [10] | Potency [11] | max response [13] 16.6% | max response [14] -3.86% | Potency [15] | max response [16] 13.6% | max response [17] 10.3% | max response [18] -10.9% | outcome [19]
12.6%: max response [12]
-3.68%: max response [9]

CCCCOC(=O)COc1ccc(Cl)cc1Cl
inactive: activation [1] -5.91% and -0.513%

O=C(O)[C@@H]1[C@H](C(=O)O)[C@@]2(Cl)C(Cl)=C(Cl)[C@]1(Cl)C2(Cl)Cl
inactive: activation [1] 7.2% | activation [2] -1.44% | Potency [3] | outcome [4] | Potency [10] | Potency [11] | Potency [21] | activation [22] -1.67% | activation [23] -0.556% | activation [24] 1.48% | max response [14] 0.99% | Potency [15] | max response [16] -22.8% | max response [17] -18.3% | Potency [25] | max response [18] 4.23%
-1.73%: max response [9]
2.51%: max response [20]

CCc1cccc(C)c1N(C(=O)CS(=O)(=O)O)[C@@H](C)COC
inactive: activation [1] 1.55%
